HIF-2a inh = HIF-2a reporter inhibitors, primary screen, luminescence, 786-0 RCC cells; 786-0 RCC cells HIF-2a reporter, luciferase luminescence, overnight; inhibition, % at 18.8 µM; hit rate 0.72% among 360,000;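 active means inhibition of the luminescence signal of 40% or more relative to plate controls, in a single-dose primary screen at 18.75 µM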
KKLEB cytotox = cytotoxicity in KKLEB CF airway cells, primary screen, cytotoxicity control for CF NF-kB inhibitor project, cell-based, uHTS, fluorescence assay plates; KKLEB CF airway cells viability, ATPlite luminescence, overnight; hits give low values; cells stimulated with P. aeruginosa culture filtrate; activity change (cytotoxicity), % at 5 µM; hit rate 0.36% among 360,000;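 active means corrected activity change at or below -50% at 5 µM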
iPSC survival up = enhancers of single-cell hiPSC survival, primary screen, ATPlite luminescence | 100% = ROCK inhibitor wells, 0% = DMSO | survival enhancement, % at 20 µM | hit rate 0.044% among 360,000 | AID 602274, 2012; in the data active means survival enhancement above about 18%;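 further: cells exposed to compounds for 16 hours before the ATP read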
TWEAK Fn14 block = inhibitors of TWEAK-Fn14 signaling, primary screen, luciferase reporter cells, uHTS | TWEAK-stimulated Fn14 reporter cells, luciferase luminescence, 8 h | inhibition, % at 10 µM | hit rate 2% among 360,000 | AID 1159606, 2016; in the data active means inhibition above about 50%
LGR2 inh = inhibitors of bursicon-induced LGR2 CRE-luciferase signal, primary screen, cell-based, HEK293, CRE-luciferase reporter, bursicon stimulation; Drosophila bursicon receptor LGR2 (rickets); bursicon-stimulated, 4 h; inhibition, % at 9.99 µM; hit rate 0.35% among 380,000;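 active means drop in luminescence signal, shown as inhibition above about 50% in the replicate tests, limit read from the data, passing the limit was not always enough; inconclusive means probably only some replicates passing the limit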;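 further: agonist challenge used bursicon conditioned medium at about half maximal strength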
CF NFkB inh = inhibitors of PAF-induced NF-kB signaling, primary screen, cell-based, GFP fluorescence, uHTS | hit rate 0.86% among 360,000 | inhibition, % at 5 µM | KKLEB NF-kB-GFP reporter, GFP fluorescence overnight;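 active means at least 50% inhibition at 5 µM, scaled per plate between neutral and stimulator controls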;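 further: PAF is a Pseudomonas aeruginosa culture filtrate used as stimulus; plate controls were PAF-stimulated DMSO wells for no effect and unstimulated DMSO wells for full effect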
* = called active by the depositor; ? = inconclusive; · = no result given. The list is not random: actives were taken first. Their share in the collection is about 2.3%.

SMILES	HIF-2a inh	KKLEB cytotox	iPSC survival up	TWEAK Fn14 block	LGR2 inh	CF NFkB inh
CCCNC(=O)C[C@@H]1CC[C@@H]2[C@H](COc3ccc(NC(=O)c4cscn4)cc3C(=O)N2C)O1	·	·	·	·	2.5	·
CC(C)CN1C(=S)SC(C)(C)C1n1oc(=O)n(-c2ccc(Cl)cc2)c1=O (stereo not drawn)	3.3	-56.2*	1.3	4.4	·	65.4*
CCC(=O)Nc1ccc2c(c1)C(=O)c1ccccc1C2=O	-287.0	6.9	-0.3	-17.7	·	-65.1
Cc1nn(Cc2c(Cl)cccc2Cl)c(C)c1NC(=O)c1cn(-c2ccccc2)nc1-c1ccccc1	34.2	-42.0	3.6	70.0*	·	23.1
CCOc1ccc2nc(SCCNS(=O)(=O)c3ccccc3)sc2c1	-27.5	0.3	2.5	54.8*	15.8	19.2
O=C(COc1ccccc1Cl)Nc1nc(-c2ccncc2)cs1	-26.6	-15.9	-2.4	52.9*	26.4	0.7
Cc1ccc(NC(=O)CSc2nc3ccccc3c(=O)n2Cc2cccs2)cc1	-32.0	-52.4*	0.4	-17.5	-2.6	47.6
CC(NC(=O)Nc1ccc(Cl)cc1)c1ccccc1 (stereo not drawn)	-17.1	-0.3	2.9	7.3	-11.0	-7.3
O=C(Nc1ccc(OC(F)(F)F)cc1)Nc1cccc([N+](=O)[O-])c1	-165.5	-65.4*	-1.4	56.4*	-15.9	65.7*
CC(C)C1C(=O)N(Cc2cn(Cc3ccco3)nn2)CCS(=O)(=O)N1Cc1ccc(-c2ccccc2)cc1 (stereo not drawn)	-18.8	5.1	-3.3	33.8	-12.5	32.3
C[C@H](CO)N1C[C@H](C)[C@@H](CN(C)S(=O)(=O)c2ccccc2)Oc2ccc(NC(=O)Nc3ccc(F)cc3)cc2C1=O	·	·	·	·	6.3	·
O=S(=O)(c1ccc(Cl)c(NC(=S)N/N=C/c2ccc(O)cc2)c1)N1CCOCC1	-35.7	17.3	-0.8	58.4*	1.1	-37.7
CC(C)NC(=O)Nc1ccc2c(c1)C(=O)N([C@@H](C)CO)C[C@@H](C)[C@H](CN(C)C(=O)CCC(F)(F)F)OCCCC[C@H](C)O2	·	·	·	·	11.3	·
c1ccc(Nc2ccnc(Nc3ccccc3)n2)cc1	-255.3	-15.8	0.5	55.5*	-33.2	48.7
CC1=NN(c2ccc(C)cc2)C(=O)/C1=C\C=C\c1ccccc1	23.5	13.1	1.4	94.4*	0.4	-10.2
C[C@@H]1CN([C@@H](C)CO)C(=O)c2cc(NC(=O)C3CCCCC3)ccc2O[C@H]1CN(C)Cc1ccc(C(=O)O)cc1	·	·	·	·	8.4	·
Cc1ccc(C)c(S(=O)(=O)Nc2ccc(O)c3ccccc23)c1	-9.6	-52.9*	-0.8	84.6*	5.8	85.6*
Cc1cc(Sc2nnc(/N=C/N(C)C)s2)c2ccccc2n1	34.5	-29.4	-0.9	81.0*	55.0*	58.6*
COc1ccc(Nc2nc3ccc(C)cc3cc2C#N)c(OC)c1	-37.1	7.8	-1.2	84.6*	·	-14.9
Cn1c(=N)n(CC(=O)c2ccc(Cl)c(Cl)c2)c2ccccc21	-61.8	-32.8	-0.7	85.0*	23.3	-27.9
COc1ccc(Cc2nnc(SCC(=O)NCCc3ccccc3)o2)cc1	10.2	8.1	-1.2	6.9	·	0.3
CN1CCN(C(=O)C[C@@H]2C=C[C@@H](NC(=O)Nc3ccccc3F)[C@@H](CO)O2)CC1	·	·	·	·	4.3	·
O=C(Cn1[nH]c(=O)c2ccccc2c1=O)Nc1cccc(S(=O)(=O)N2CCCCCC2)c1	14.2	3.9	-0.5	50.7*	15.2	-0.3
C[C@H](CO)N1C[C@H](C)[C@@H](CN(C)C(=O)CCCN(C)C)OCCCC[C@H](C)Oc2ccc(NS(=O)(=O)c3cn(C)cn3)cc2C1=O	·	·	·	·	-2.8	·
Cc1noc(C)c1S(=O)(=O)Nc1ccc2c(c1)C(=O)N([C@@H](C)CO)C[C@@H](C)[C@H](CN(C)S(=O)(=O)c1ccccc1)OCCCC[C@H](C)O2	·	·	·	·	14.8	·
SMILES	HIF-2a inh	KKLEB cytotox	iPSC survival up	TWEAK Fn14 block	LGR2 inh	CF NFkB inh
O=C1/C(=C/c2ccc(F)cc2)SC(=S)N1CC(=O)N1CCCCC1c1cccnc1 (stereo not drawn)	34.1	-5.7	-0.5	-18.7	0.4	17.3
CCN1[C@@H]2Cn3c(ccc(-c4cccc(F)c4)c3=O)[C@H]1[C@@H](C(=O)NCCCN(C)C)[C@@H]2CO	·	·	·	·	-3.8	·
Cc1ccsc1/C=N/Nc1ccc(C(=O)O)cc1	56.8*	12.4	-0.4	99.2*	68.8*	-8.2
COc1ccc(-c2nc(-c3cccs3)c(-c3cccs3)[nH]2)cc1OC	-14.8	-5.5	4.4	-8.6	·	-12.4
COc1cccc(S(=O)(=O)N2CCC3(CC2)CN[C@@H](CO)c2[nH]c4cc(OC)ccc4c23)c1	·	·	·	·	26.3	·
c1ccc(COc2cccc(-c3cc4nc(NCCc5ccncc5)ccn4n3)c2)cc1	-153.8	-15.0	1.6	61.0*	45.5	7.5
Cc1ccc(S(=O)(=O)c2cc3cc(Br)ccc3oc2=O)cc1	15.4	-5.7	-1.8	79.8*	18.5	27.6
COc1ccccc1NS(=O)(=O)c1ccc2ccccc2c1	13.1	12.4	-0.6	8.0	-9.5	-0.2
Cc1cccc(/C(N)=N/OC(=O)c2ccc(Cl)cc2Cl)c1	-108.1	-16.2	-3.2	79.4*	?	-25.3
COc1ccc(CNc2nc(S(=O)(=O)c3ccccc3)c(Cl)s2)cc1OC	22.9	-10.6	0.0	69.9*	26.3	19.4
CO[C@H]1CC[C@H]2CCN(C)C(=O)[C@H](C)[C@H](OC)CN(C)C(=O)c3cccc(C#N)c3OC[C@H]1O2	·	·	·	·	-3.6	·
CO[C@H]1CN(C)C(=O)c2ccc(NC(=O)C3CC3)cc2OC[C@H](C)N(Cc2cc(F)ccc2F)C[C@@H]1C	·	·	·	·	3.3	·
CO[C@@H]1CN(C)C(=O)c2cc(NC(=O)Cc3ccccc3)ccc2OC[C@H](C)N(C(C)=O)C[C@@H]1C	·	·	·	·	-2.1	·
Cn1c(=O)c2c(nc(N3CCc4ccccc4C3)n2Cc2ccccc2F)n(C)c1=O	20.2	-0.9	9.0	61.0*	·	13.3
O=C(C[C@H]1CC[C@H]2[C@@H](COC[C@H](O)CN2C(=O)Nc2ccc(F)cc2)O1)NC1Cc2ccccc2C1	·	·	·	·	-12.8	·
COC(=O)C1=C(C)N(Cc2ccc(C(F)(F)F)cc2)C(=NCc2ccccc2)NC1c1cccc(C(F)(F)F)c1 (stereo not drawn)	·	·	·	·	7.6	·
CCCCN1C(=O)c2ccc(C(=O)Nc3cccc(C)c3C)cc2C1=O	-19.7	7.6	-0.2	-19.1	·	-12.6
N#C[C@H]1[C@H](c2ccccc2C2=CCCCC2)[C@H](CO)N1C(=O)CN1CCOCC1	·	·	·	·	6.9	·
C[C@@H]1CN([C@@H](C)CO)C(=O)c2cc(NC(=O)c3ccncc3)ccc2O[C@@H](C)CCCCO[C@@H]1CN(C)S(=O)(=O)c1ccc(F)cc1	·	·	·	·	11.1	·
